{"source": "PubChem BioAssay (NCATS)", "note": "Records with an inconclusive call do not appear. A call without a number means that no potency is given here. The source made the active and inactive calls. Calls come from the whole dose curve; as a rule, active = well fitted cell-killing curve with a large enough effect; inconclusive = small, poorly fitted or top-dose-only effect, or effect the other way; inactive = flat fitted curve, though single readings scatter. Potency is the fitted concentration of half-maximal effect."}
{"tested_on": "Tov112D", "assay": "Primary qHTS to identify gynecologic anti-cancer compounds using libraries of approved drugs and bioactive compounds (AID 1345084); note: nearly all actives have a fitted effect of over 55% in size", "conditions": "Gynecologic cancer cell panel viability, ATPlite luminescence, 48 h; series mostly up to 57.5 µM", "summary_of_the_method": "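48 h compound exposure at 37 C, 5% CO2; five-point qHTS. ATPlite luminescence readout of cell ATP.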"}
{"smiles": "C[C@H](CN1CCCC1)C(=O)c1ccc(C(F)(F)F)cc1", "Potency": "inactive"}
{"smiles": "CN1C(CSCC(F)(F)F)Nc2cc(Cl)c(S(N)(=O)=O)cc2S1(=O)=O", "note": "(centres undefined)", "Potency": "inactive"}
{"smiles": "O=C(O)c1ccccc1S", "Potency": "inactive"}
{"smiles": "CCCCC(CC)COC(=O)c1ccccc1C(=O)O", "note": "(centres undefined)", "Potency": "inactive"}
{"smiles": "O=C(Nc1ccc(Cl)cc1)Nc1ccc(Cl)c(C(F)(F)F)c1", "Potency": "31.6 µM (active)"}
{"smiles": "C[C@@]12CCC[C@H]1[C@@H]1CC[C@H]3C[C@@H](O)CC[C@]3(C)[C@H]1CC2", "Potency": "inactive"}
{"smiles": "CO[C@@H]1[C@@H](O[C@@H]2O[C@H](C)[C@@H](O[C@H]3C[C@@](C)(O)[C@@H](O)[C@H](C)O3)[C@H](N(C)C)[C@H]2O)[C@@H](CC=O)C[C@@H](C)[C@@H](O[C@@H]2CC[C@H](N(C)C)[C@@H](C)O2)/C=C/C=C/C[C@@H](C)OC(=O)C[C@H]1OC(C)=O", "Potency": "inactive"}
{"smiles": "Cc1cc(O)c2c(O)c3c(O)cccc3cc2c1", "Potency": "inactive"}
{"smiles": "Cc1cc(C(C)(C)C)c(O)c(C(C)(C)C)c1", "Potency": "inactive"}
{"smiles": "COc1cc(C=O)ccc1O", "Potency": "inactive"}
{"smiles": "O=C(NO)c1ccccc1", "Potency": "inactive"}
{"smiles": "CCN1C(=O)c2ccccc2C1Nc1ccc(OCCN2CCCCC2)cc1", "note": "(centres undefined)", "Potency": "inactive"}
{"smiles": "Cc1ccccc1N1CCN(CCc2nnc3n2CCCC3)CC1", "Potency": "inactive"}
{"smiles": "CC(C(O)c1ccccc1)N(C)CCOC(c1ccccc1)c1ccccc1", "note": "(centres undefined)", "Potency": "inactive"}
{"smiles": "O=P(O)(O)OCC(O)CO", "note": "(centres undefined)", "Potency": "inactive"}
{"smiles": "N#C/C(=C1/SC[C@@H](c2ccc(Cl)cc2Cl)S1)n1ccnc1", "Potency": "inactive"}
{"smiles": "CN1CCC(=C2c3ccccc3CCc3cccnc32)CC1", "Potency": "inactive"}
{"smiles": "COC(=O)c1c(Cl)c(Cl)c(C(=O)OC)c(Cl)c1Cl", "Potency": "inactive"}
{"smiles": "CCCCC/C=C\\C/C=C\\CCCCCCCC(=O)NC(C)c1ccccc1", "note": "(centres undefined)", "Potency": "inactive"}
{"smiles": "Oc1ccccc1", "Potency": "inactive"}
{"smiles": "COC(=O)C1=C(C)NC(COC(N)=O)=C(C(=O)OC(C)C)C1c1cccc(Cl)c1Cl", "note": "(centres undefined)", "Potency": "inactive"}
{"smiles": "O=C1CC2(CCCC2)CC(=O)N1CCNCC1COc2ccccc2O1", "note": "(centres undefined)", "Potency": "inactive"}
{"smiles": "O=C(O)CCC(=O)OC[C@@H](NC(=O)C(Cl)Cl)[C@H](O)c1ccc([N+](=O)[O-])cc1", "Potency": "inactive"}
{"smiles": "CCCC(=O)c1cc(O)c(O)cc1O", "Potency": "inactive"}
{"smiles": "CCCCCCCCCCCCCC[N+](C)(C)C", "Potency": "14.1 µM (active)"}
{"smiles": "O=C(CCCCCCCCC#CI)Oc1ccccc1", "Potency": "inactive"}
{"smiles": "CO/N=C(/C(=O)N[C@@H]1C(=O)N2C(C(=O)[O-])=C(C[n+]3ccn4ncccc43)CS[C@H]12)c1nsc(N)n1", "Potency": "inactive"}
{"smiles": "Cc1ncc(CO)c(CO)c1O", "Potency": "inactive"}
{"smiles": "N=C(N)c1ccc(OCCCOc2ccc(C(=N)N)cc2)cc1", "Potency": "inactive"}
{"smiles": "C[N+]1(CC2COC(c3ccccc3)(c3ccccc3)O2)CCCCC1", "note": "(centres undefined)", "Potency": "inactive"}
{"smiles": "CCCCC(=O)OCC(=O)[C@H]1[C@H](C)C[C@H]2[C@@H]3C[C@H](F)C4=CC(=O)C=C[C@]4(C)[C@@]3(F)[C@@H](O)C[C@@]21C", "Potency": "inactive"}
{"smiles": "CC(C)(c1ccc(O)cc1)c1ccc(O)cc1", "Potency": "inactive"}
{"smiles": "CN1CCC(N(Cc2cccs2)c2ccccc2)CC1", "Potency": "inactive"}
{"smiles": "CC(=O)[C@@]1(O)CC[C@H]2[C@@H]3C[C@H](C)C4=CC(=O)CC[C@]4(C)[C@H]3CC[C@@]21C", "Potency": "inactive"}
{"smiles": "c1ccc(C(O[C@H]2CCCN(CCc3ccc4c(c3)OCO4)C2)c2ccccc2)cc1", "Potency": "inactive"}
{"smiles": "CN1CCC(Nc2ncc3ncnc(Nc4ccc(F)c(Cl)c4)c3n2)CC1", "Potency": "inactive"}
{"smiles": "NC(=O)COCCN1CCN(C(c2ccccc2)c2ccc(Cl)cc2)CC1", "note": "(centres undefined)", "Potency": "inactive"}
{"smiles": "C[C@@H](C1=C(CCN(C)C)Cc2ccccc21)c1ccccn1", "Potency": "inactive"}
{"smiles": "O=C(COCCOCCOCC(=O)Nc1c(I)cc(I)c(C(=O)O)c1I)Nc1c(I)cc(I)c(C(=O)O)c1I", "Potency": "inactive"}
